Screen size: about 310,000 compounds; about 14,000 (4.5%) showed an effect of 50% or more. The effect is printed as a negative number. The full list was thinned out, with strong results kept by preference.
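Note: peak tail current of the secondary pulse compared with the same well before compound.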

In the assay the target is human ether-à-go-go-related gene (hERG) potassium channel (human, UniProt Q12809). The assay is described as follows: primary screen, population patch clamp on CHO cells stably expressing hERG; higher = less effect of the substance.
human ether-à-go-go-related gene (hERG) potassium channel, sequence (Q12809 whole entry, looked up): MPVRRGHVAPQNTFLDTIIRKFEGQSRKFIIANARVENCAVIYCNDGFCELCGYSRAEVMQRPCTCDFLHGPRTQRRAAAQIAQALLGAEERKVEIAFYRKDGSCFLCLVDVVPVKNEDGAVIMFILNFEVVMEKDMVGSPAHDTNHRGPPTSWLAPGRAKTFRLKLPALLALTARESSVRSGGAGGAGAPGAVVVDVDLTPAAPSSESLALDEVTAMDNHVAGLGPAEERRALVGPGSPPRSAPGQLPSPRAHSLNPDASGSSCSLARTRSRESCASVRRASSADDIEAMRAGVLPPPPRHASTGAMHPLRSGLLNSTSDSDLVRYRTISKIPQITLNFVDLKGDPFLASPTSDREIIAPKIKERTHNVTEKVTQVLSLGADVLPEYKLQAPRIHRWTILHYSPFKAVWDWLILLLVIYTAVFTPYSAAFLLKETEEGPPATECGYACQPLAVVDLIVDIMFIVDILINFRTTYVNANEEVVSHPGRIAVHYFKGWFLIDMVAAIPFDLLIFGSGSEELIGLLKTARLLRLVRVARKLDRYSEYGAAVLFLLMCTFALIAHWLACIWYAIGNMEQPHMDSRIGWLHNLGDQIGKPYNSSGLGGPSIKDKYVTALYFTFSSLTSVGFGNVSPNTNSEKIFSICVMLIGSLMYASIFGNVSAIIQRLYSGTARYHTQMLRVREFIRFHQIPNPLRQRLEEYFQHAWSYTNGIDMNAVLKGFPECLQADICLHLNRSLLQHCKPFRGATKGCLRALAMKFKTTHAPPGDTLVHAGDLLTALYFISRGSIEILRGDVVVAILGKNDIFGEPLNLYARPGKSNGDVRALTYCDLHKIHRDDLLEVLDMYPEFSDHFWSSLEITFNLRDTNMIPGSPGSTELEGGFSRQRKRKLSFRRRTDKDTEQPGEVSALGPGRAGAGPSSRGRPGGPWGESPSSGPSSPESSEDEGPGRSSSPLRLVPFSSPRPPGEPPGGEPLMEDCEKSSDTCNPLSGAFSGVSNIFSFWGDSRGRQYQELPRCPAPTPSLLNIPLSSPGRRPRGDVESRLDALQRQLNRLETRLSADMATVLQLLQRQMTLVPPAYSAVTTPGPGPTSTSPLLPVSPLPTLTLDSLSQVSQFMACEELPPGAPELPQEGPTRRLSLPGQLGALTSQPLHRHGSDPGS
As to `CC1CCCN(C(=O)NC(=O)c2ccc(Cl)cc2)C1` (stereo not shown), the “hERG current change (%, negative = inhibition) at 10uM” value was 3.85%.
The same measure for `O=C(Nc1ccnn1C1CCN(Cc2cc(Cl)ccc2O)CC1)C1CC1`: -55%; for `O=[N+]([O-])c1cc(S(=O)(=O)/N=C(/c2ccccc2)N2CCOCC2)ccc1Cl`: -23.9%; for `COc1ccc(CN2C3CCCC2CC(NC(=O)/C=C/c2ccccc2)C3)cc1` (stereo not shown): -88%.
Regarding `CN(C)/C=N/C(=S)Nc1cc(Cl)cc(Cl)c1`, the “hERG current change (%, negative = inhibition) at 10uM” value was 27.2%.
In the case of `CCCCn1c(-c2cccnc2)nc2cc3[nH]c(=O)c(C(C)C)nc3cc21`, the “hERG current change (%, negative = inhibition) at 10uM” value is on record as -50.4%.
The same measure for `COc1ccc2cc(C(=O)C3CCCN(C(=O)c4ccnn4C)C3)ccc2c1` (stereo not shown): -41.1%; for `COC(=O)c1cccc(NC(=S)N2CCN(c3ccccc3F)CC2)c1`: 5.71%.
Consider `CC(C)(C)c1ccc(C(=O)NCCN2CCOCC2)cc1`, for which the “hERG current change (%, negative = inhibition) at 10uM” value amounted to 1.01%.
Turning to `COC(=O)[C@H](CCSC)NC(=O)NC1CCN(Cc2ccccc2)CC1`, the “hERG current change (%, negative = inhibition) at 10uM” value came out at -12.9%.
For the compound `CC1Cc2ccccc2N1C(=O)Cn1cnc2ccccc2c1=O` (stereo not shown), the “hERG current change (%, negative = inhibition) at 10uM” value was 21.8%.
The value for `O=C(OCc1cc(-c2ccccc2)no1)c1ccc2ccccc2n1` was 12.2%.
The value for `CCN(CC)c1ccc(NC(=O)CN(C)Cc2cccs2)cc1` was 6.07%; that for `CCOc1ccccc1CN1CCC(N2CCC(C(=O)NC3CC3)CC2)CC1` was 1.53%.
The value for `CNC(=S)NNC(=O)c1c(C)nc2cc(C)ccn12` was 7.15%.
For `COc1cc(/C=C2\C(=N)N3N=C(C)SC3=NC2=O)cc(OC)c1OCCOc1ccccc1C`, the “hERG current change (%, negative = inhibition) at 10uM” value turned out to be 30.7%.
The value for `Cn1c(N2CCN(c3ccccn3)CC2)nc2c1c(=O)n(Cc1ccc(Cl)cc1)c(=O)n2C` was -18%.
The value for `COc1ccc(CNC(=O)CCCn2ccc3cc(S(=O)(=O)N4CCCC4)ccc32)cc1` was -52%; that for `COc1ccc(Br)cc1CN1CCN(C(=O)c2ccc(OC)c(OC)c2)CC1.O=C(O)C(=O)O` was -38.1%.
On to `NC(=O)c1ccc(NC(=O)CSc2nnc(-c3ccccn3)n2N)cc1`, for which the “hERG current change (%, negative = inhibition) at 10uM” value was found to be 17.1%.
Turning to `O=C(CCc1ccccc1)Nc1nccs1`, the “hERG current change (%, negative = inhibition) at 10uM” value is on record as 14.9%.
The same measure for `COc1cccc(CC2(CO)CCCN(C/C=C/c3ccccc3OC)C2)c1` (stereo not shown): -73.2%.
The value for `Cc1ncc(CN2CCCC(C(=O)Nc3ccc(-c4cccc(F)c4)cc3)C2)cn1` (stereo not shown) was -73.2%.
The same measure for `CCCCn1c(C(C)NC(=O)CC)nc2ccccc21` (stereo not shown): -21.9%; for `Cc1ccc(CNC(=S)NC2CCC(C(C)(C)C)CC2)cc1` (stereo not shown): 10.8%; for `CCOc1ccc(S(=O)(=O)NCCC(=O)NCC2(N3CCCCC3)CCCCC2)cc1`: -33.2%.
Regarding `Cc1oc(-c2ccc(Cl)cc2)nc1CN1CCCC(C(=O)NCc2ccco2)C1` (stereo not shown), the “hERG current change (%, negative = inhibition) at 10uM” value is recorded as -71.9%.
`CCn1nc(C)c(NS(=O)(=O)c2ccc(C)cc2)c1C`: the “hERG current change (%, negative = inhibition) at 10uM” value is reported as -0.126%.
The value for `Cc1ccc(C(=O)Nc2cccc(C(F)(F)F)c2)cc1NC(=O)c1nccnc1N` was 8.61%; that for `CCCn1nnc(NC(=O)c2ccc(-c3cccc(Cl)c3)o2)n1` was -55.3%; that for `NC1=NC(=O)/C(=C\c2ccc(-c3ccc(Cl)cc3)o2)S1` was 9.15%.
The value for `Cc1cc2ncc(-c3cccc(Cl)c3)cn2n1` was 8.42%; that for `Cc1ccc(C)c(NC(=O)CN(C)C(=O)/C=C/c2ccco2)c1` was 15.7%; that for `CCCCCn1c(CN2CCN(C)CC2)nc2c1c(=O)n(C)c(=O)n2C` was -33.1%.
The same measure for `COc1cc(S(=O)(=O)N(Cc2cccnc2)Cc2ccco2)ccc1-n1cnnn1`: -52.3%.
With `O=C(NCCc1ccccc1Cl)C1CCN(S(=O)(=O)c2cccs2)CC1`, the “hERG current change (%, negative = inhibition) at 10uM” value is listed as -34.8%.
In the case of `CCn1c(NC(=O)C2CCCCC2)nc2ccccc21`, the “hERG current change (%, negative = inhibition) at 10uM” value stood at 8.36%.
The same measure for `O=C(N/N=C/c1ccc(O)cc1)c1csc2c1CCCC2`: -19.7%.
The value for `CCN(CC)c1ccc(/C=N/Nc2nc(C)cc(C)n2)c(O)c1` was -7.99%; that for `CCOC(=O)/C(N=Nc1c(Br)cc(Br)cc1Br)=C(\C)O` was 6.47%; that for `CC1(C)NC(=O)N(CC(=O)N2CCN(c3cccc(Cl)c3)CC2)C1=O` was -6.67%.
With `Cc1cc(C)cc(C(=O)NCC(=O)OCC(=O)c2c(N)n(C)c(=O)n(C)c2=O)c1`, the “hERG current change (%, negative = inhibition) at 10uM” value came to 17.4%.
`C=C1C(=O)O[C@H]2C1CC[C@@](C)(O)C13C=CC(C)(C21)C1(C3)C(=O)O[C@@H]2C3C(C)=CCC3[C@](C)(O)C[C@H](OC(C)=O)C21` (stereo partly shown): the “hERG current change (%, negative = inhibition) at 10uM” value came to 2.81%.
Regarding `O=C(NC1CC1)c1cc(-c2ccccn2)nc2ccccc12`, the “hERG current change (%, negative = inhibition) at 10uM” value is -29.5%.
As to `COc1ccccc1N1CCN(C(CNS(=O)(=O)c2cc(F)ccc2F)c2cccnc2)CC1` (stereo not shown), the “hERG current change (%, negative = inhibition) at 10uM” value was -35%.
The value for `CCOC(=O)c1cccc(N2C(=O)c3ccccc3S2(=O)=O)c1` was -59.5%; that for `O=C1NC(c2ccc(-c3ccccc3[N+](=O)[O-])o2)C(C(=O)c2ccc(Cl)cc2)C(O)(C(F)(F)F)N1` (stereo not shown) was 2.13%; that for `c1ccc(-c2nc(N3CCNCC3)nc3ccccc23)cc1` was -65.2%.
The value for `CC1(OC(=O)C2CCCC2)C(=O)C=C2C=C(c3ccsc3)N(C3CCCC3)C=C2C1=O` (stereo not shown) was -64.7%; that for `CC1(C)Cc2nc3oc4c(=O)n(CC(=O)Nc5ccccc5)cnc4c3cc2CO1` was 5.24%.
The value for `CCC(Cc1ccccc1)NC(=O)c1ccc2nc(N3CCOCC3)sc2c1` (stereo not shown) was -46.5%; that for `CCOc1ccccc1N1CC(C(=O)Nc2cc(Cl)ccc2-n2cncn2)CC1=O` (stereo not shown) was -10.3%.
Consider `CC(C)[C@H]1C(=O)Nc2ccccc2N1C(=O)N[C@@H](Cc1ccccc1)C(=O)N[C@@H](Cc1ccccc1)C(=O)O`, for which the “hERG current change (%, negative = inhibition) at 10uM” value was 5.66%.
The value for `O=C(COc1ccc([N+](=O)[O-])cc1)NCc1ccccc1` was -38.9%; that for `O=C(NCc1ccc(Cl)cc1)c1cccc(S(=O)(=O)N2CCCC2)c1` was -30.9%; that for `COc1nc(NCCN2CCOCC2)nc(Nc2ccccc2)n1` was -50.5%.
The value for `CCCc1c(C)c2cc(C)ccc2[nH]c1=O` was -25.3%; that for `COc1ccc(-c2c[n+](CC(=O)OC3CC(C)CCC3C(C)C)c3n2CCC3)cc1.[Cl-]` (stereo not shown) was -69.3%; that for `O=C(NCc1ccco1)/C(=C/c1ccccc1)NC(=O)c1ccco1` was 4.72%.
The same measure for `Cc1nc2ccccn2c1C(=O)NNC(=O)Nc1cccc(C(F)(F)F)c1`: -11%.
With `Cc1ccc2nc(SCC(=O)NC3CCCCC3)nc(=O)n2c1`, the “hERG current change (%, negative = inhibition) at 10uM” value is given as -14.5%.
With `COc1cc(NC(=O)COC(=O)CO/N=C(\C)c2ccc3c(c2)OCO3)cc(OC)c1`, the “hERG current change (%, negative = inhibition) at 10uM” value is listed as 14.6%.
For the compound `COc1ccccc1NC(=O)Nc1nc(CC(=O)NCc2ccc(F)cc2)cs1`, the “hERG current change (%, negative = inhibition) at 10uM” value is -11.4%.
`O=C(C1=C[C@H](c2coc3ccccc3c2=O)C[C@H](OCCCCO)O1)N1CCN(Cc2ccccc2)CC1`: the “hERG current change (%, negative = inhibition) at 10uM” value is recorded as -61.5%.
As for `CCn1nc(-c2ccccc2)nc2c(=O)n(C)c(=O)nc1-2`, the “hERG current change (%, negative = inhibition) at 10uM” value was found to be -27.6%.
Take `C=CCn1c(COc2ccc(OC)cc2)nc2ccccc21`: the “hERG current change (%, negative = inhibition) at 10uM” value was -79.8%.
The same measure for `CCOC(=O)C1CCN(CCC(=O)Nc2cccc(C)c2)CC1.Cl`: -66.8%; for `O=C(NCc1cccnc1)C1c2ccccc2C(=O)N1C1CCCCCC1` (stereo not shown): 2.21%; for `Cc1ccccc1C(=O)NNC(=O)/C=C\C(=O)O`: -11.1%.
With `Br.N=c1n(CC(=O)c2ccc([N+](=O)[O-])cc2)c2ccccc2n1Cc1ccccc1Cl`, the “hERG current change (%, negative = inhibition) at 10uM” value was -23.6%.
Turning to `Cc1ccc2nc(C(C)O)[nH]c2c1` (stereo not shown), the “hERG current change (%, negative = inhibition) at 10uM” value is recorded as 17.3%.
The value for `CC(C)(C)NC(=O)C(c1ccccn1)N(C(=O)C1CSC(=O)C1)c1ccc(F)cc1` (stereo not shown) was 6.26%; that for `Cc1ccc(NC(=O)c2ccco2)c(NC(=O)Cc2cccs2)c1` was -2.72%.
Take `O=C(CC(Cc1ccccc1)C(=O)O)Nc1ccc(F)cc1` (stereo not shown): the “hERG current change (%, negative = inhibition) at 10uM” value is on record as 10.4%.
As to `N#CCc1nc(CSc2nc3ccccc3s2)cs1`, the “hERG current change (%, negative = inhibition) at 10uM” value is recorded as -2.16%.
The same measure for `COc1ccc(NC(=O)CN2CCCCC2)cc1.O=C(O)C(=O)O`: 3.8%; for `C/C(=N/NC(=O)c1ccc(Br)o1)c1ccncc1`: 7.82%; for `CCCNc1nc(Nc2ccc(C)cc2)nc(N2CCCC2)n1`: -30.6%.
Take `O=C(c1ccc(N2CCOCC2)c([N+](=O)[O-])c1)N1CCCC(C(F)(F)F)C1` (stereo not shown): the “hERG current change (%, negative = inhibition) at 10uM” value was found to be 2.23%.
For `CCCn1c(N)c(C(=O)CSc2nnc(Cc3ccccc3)o2)c(=O)n(C)c1=O`, the “hERG current change (%, negative = inhibition) at 10uM” value is given as -0.939%.
The value for `COc1ccc(C2=NC(=O)/C(=C\c3cc(OC)c(OC)c(OC)c3)O2)cc1` was 8.26%.
The value for `CC(C)CN(C(=O)COC(=O)/C=C/c1ccccc1)C1CCS(=O)(=O)C1` (stereo not shown) was -10.7%; that for `CCCCCCNC(=O)C(C(=O)OCC)C1CCCCC1` (stereo not shown) was -4.59%; that for `COc1ccccc1N(CC(=O)NC1CCCC1)C(=O)C1(C)CC(=O)N=C2C=CC(C)=CN21` (stereo not shown) was 12.5%.
The value for `Cc1cccc(C)c1NC(=O)Cn1c(=O)n(CCCC(=O)NC2CCN(Cc3ccccc3)CC2)c(=O)c2ccccc21` was -58.6%.
On to `CC(=O)Nc1ccc(NC(=O)/C=C/c2ccc3c(c2)OCO3)cc1`, for which the “hERG current change (%, negative = inhibition) at 10uM” value is listed as 13%.
The same measure for `COc1ccccc1CCn1c(N)cc(=O)[nH]c1=O`: 18.4%; for `CSc1ccccc1C(=O)C1CCCN(Cc2c(C)n(C)n(-c3ccccc3)c2=O)C1` (stereo not shown): -16.2%.
The value for `CCOC(=O)N1CCN(CC(=O)Nc2ccc(F)c(F)c2F)CC1` was 7.7%; that for `CSc1ccc(C(=O)C2CCCN(C(=O)c3cccnc3SC)C2)cc1` (stereo not shown) was -32.4%.
The same measure for `Cl.N=c1n(CCN2CCOCC2)c2ccccc2n1CC(O)COc1ccccc1` (stereo not shown): -39.3%; for `CCN(CC)C(=O)c1ccc2c(c1)C1C(Cl)C(Sc3ccccc3[N+](=O)[O-])CC1C(C(=O)O)N2` (stereo not shown): -59.3%; for `CCOc1ccc(Nc2cc(C)nc3c(C)cccc23)cc1`: -45.6%.
In the case of `O=S(=O)(c1ccc(Cl)cc1)c1nc(-c2ccco2)oc1N1CCOCC1`, the “hERG current change (%, negative = inhibition) at 10uM” value was -55.4%.

The values above are taken from article PMC4336329 (PLoS ONE, 2015).
